Data published in PubChem BioAssay (NCI).
This is part of a sample that, as a whole, favours compounds with a hit. Of some 79,000 tested, about 15% had one in any assay. Active and inactive are the calls of the source. Cut-off read from the data, not from the text of the source: active = growth inhibition above about 70%; inactive = the rest.

How the values were obtained:
[1] = NCI Yeast Anticancer Drug Screen. Data for the rad50 strain (AID 155);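 note: 0% = growth of vehicle-only cultures of the same strain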; conditions: S. cerevisiae rad50 strain growth inhibition, hits give high values
Method in brief: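 Yeast carrying a defined DNA repair defect were exposed to test compounds, and growth was compared with vehicle-treated controls to give percent inhibition.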

[2] = NCI Yeast Anticancer Drug Screen. Data for the mec2-1 strain (AID 157); conditions: S. cerevisiae mec2-1 strain, hits give high values
Method in brief: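 Cells of the genetically defined mec2-1 yeast strain are incubated with test compound. Inhibition of growth is calculated against vehicle-treated controls.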

[3] = NCI Yeast Anticancer Drug Screen. Data for the sgs1 mgt1 strain (AID 161);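 note: 0% = growth of cultures given vehicle only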; conditions: S. cerevisiae sgs1 mgt1 strain, hits give high values
Method in brief: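 Mutant yeast exposed to compound; growth scored against vehicle-only wells.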

[4] = NCI Yeast Anticancer Drug Screen. Data for the cln2 rad14 strain (AID 165);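 note: 0% = growth equal to vehicle treated cultures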; conditions: S. cerevisiae cln2 rad14 strain, hits give high values
Method in brief: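 The screen exposed genetically defined yeast (cln2 rad14) to test compounds and scored growth inhibition relative to vehicle-treated controls.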

[5] = NCI Yeast Anticancer Drug Screen. Data for the bub3 strain (AID 167); conditions: S. cerevisiae bub3 mutant strain, hits give high values
Method in brief: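 Compounds were applied to a genetically altered yeast strain carrying a cell-cycle control defect. Growth inhibition was scored against vehicle-treated controls.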

[6] = NCI Yeast Anticancer Drug Screen. Data for the mlh1 rad18 strain (AID 175); conditions: S. cerevisiae mlh1 rad18 strain growth inhibition, hits give high values
Method in brief: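 Compound-treated yeast growth, normalised to vehicle controls. Strain bears defined DNA repair mutations.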

[7] = at 5.0 µM (retest, dose inferred, filed as 0.5)
[8] = at 50.0 µM (retest, dose inferred, filed as 5.0)

Measured: growth inhibition

CCCCCCCCCCCCN1CC1
inactive: [1]; [7] -26% | [1]; [8] 26% | [2]; [7] -38% | [2]; [8] -7% | [2]; at 50.0 µM 68% | [3]; [7] -10% | [3]; [8] 47% | [3]; at 50.0 µM 58.5% | [4]; [7] -23% | [4]; [8] -2% | [4]; at 50.0 µM 59.5% | [5]; [7] 1% | [5]; [8] 44% | [6]; [7] -70% | [6]; [8] -17% | [6]; at 50.0 µM 67.1%
active: [1]; at 50.0 µM 91% | [5]; at 50.0 µM 82%

COc1cc(C(=O)CCN(CCCl)CCCl)cc(OC)c1OC
active: [1]; at 50.0 µM 95.5% | [2]; at 50.0 µM 97.3% | [3]; [8] 82% | [3]; at 50.0 µM 97.2% | [4]; at 50.0 µM 99.5% | [5]; [8] 82% | [5]; at 50.0 µM 93.2% | [6]; [8] 83% | [6]; at 50.0 µM 97.1%
inactive: [1]; [7] -1% | [1]; [8] 68% | [2]; [7] 0% | [2]; [8] 67% | [3]; [7] 13% | [4]; [7] 0% | [4]; [8] 55% | [5]; [7] -3% | [6]; [7] 13%

COC(=O)C(CCCN=C(N)N[N+](=O)[O-])NC(=O)c1ccc2c(c1O)C(=O)c1ccccc1C2=O (stereo not given)
inactive: [1]; [7] 8% | [1]; [8] 15% | [2]; [7] 4% | [2]; [8] 11% | [2]; at 50.0 µM 28.7% | [3]; [7] 6% | [3]; [8] 18% | [3]; at 50.0 µM 68.6% | [4]; [7] -4% | [4]; [8] 3% | [4]; at 50.0 µM 47.9% | [5]; [7] 2% | [5]; [8] 5% | [5]; at 50.0 µM 14.5% | [6]; [7] 5% | [6]; [8] 20% | [6]; at 50.0 µM 66.2%
active: [1]; at 50.0 µM 71.6%

CC[N-]c1nnnn1CC.[Au+].c1ccc([PH+](c2ccccc2)c2ccccc2)cc1
active: [1]; [7] 99% | [1]; [8] 98% | [1]; at 50.0 µM 97.8% | [2]; [7] 99% | [2]; [8] 98% | [2]; at 50.0 µM 98.4% | [3]; [7] 99% | [3]; [8] 98% | [3]; at 50.0 µM 97.7% | [4]; [7] 97% | [4]; [8] 96% | [4]; at 50.0 µM 97.2% | [5]; [7] 99% | [5]; [8] 98% | [5]; at 50.0 µM 97.8% | [6]; [7] 99% | [6]; [8] 97% | [6]; at 50.0 µM 97.2%

CCN(CCCl)c1cc(CN(C)C)cc(NC(=O)c2ccc(C(=O)Nc3cccc(N(CCCl)NN)c3)cc2)c1
active: [1]; [8] 91% | [1]; at 50.0 µM 89.4% | [2]; [8] 98% | [2]; at 50.0 µM 98.2% | [3]; [8] 98% | [4]; [8] 95% | [5]; [8] 92% | [5]; at 50.0 µM 97.8% | [6]; [8] 97% | [6]; at 50.0 µM 98.5%
inactive: [1]; [7] -6% | [2]; [7] -5% | [3]; [7] 10% | [3]; at 50.0 µM -2.7% | [4]; [7] 1% | [4]; at 50.0 µM 56.2% | [5]; [7] -16% | [6]; [7] 25%

CCCCCCC1CC2(Cl)C(Cl)=C(Cl)C1(Cl)C2(Cl)Cl (stereo not given)
inactive: [1]; [7] 32% | [2]; [7] 34% | [3]; [7] 53% | [4]; [7] 19% | [5]; [7] 20% | [6]; [7] 54%
active: [1]; [8] 99% | [1]; at 50.0 µM 99.7% | [2]; [8] 100% | [2]; at 50.0 µM 99.8% | [3]; [8] 99% | [3]; at 50.0 µM 99.8% | [4]; [8] 99% | [4]; at 50.0 µM 99.6% | [5]; [8] 99% | [5]; at 50.0 µM 99.7% | [6]; [8] 99% | [6]; at 50.0 µM 99.5%

O=C(c1ccccc1)C1CCCN(CCc2ccccc2)C1 (stereo not given)
active: [2]; [8] 70% | [3]; at 50.0 µM 73.3% | [4]; at 50.0 µM 82% | [5]; at 50.0 µM 84.2%
inactive: [1]; [7] 54% | [1]; [8] 64% | [1]; at 50.0 µM 57.3% | [2]; [7] 31% | [2]; at 50.0 µM 55.7% | [3]; [7] 54% | [3]; [8] 63% | [4]; [7] 48% | [4]; [8] 62% | [5]; [7] 43% | [5]; [8] 56% | [6]; [7] 56% | [6]; [8] 67% | [6]; at 50.0 µM 67.7%

CC(=O)OC1C2(CC3N4C(=O)C5(CO)SSC4(CC31O)C(=O)N5C)OC(C)C(C)(C)C2=O (stereo not given)
active: [1]; [8] 99% | [1]; at 50.0 µM 90.2% | [2]; [7] 80% | [2]; [8] 100% | [2]; at 50.0 µM 93.2% | [3]; [8] 97% | [3]; at 50.0 µM 92.8% | [4]; [8] 99% | [4]; at 50.0 µM 88.6% | [5]; [7] 71% | [5]; [8] 99% | [5]; at 50.0 µM 91.5% | [6]; [7] 83% | [6]; [8] 99% | [6]; at 50.0 µM 91.2%
inactive: [1]; [7] 67% | [3]; [7] 68% | [4]; [7] 64%

CCOP(=S)(OCC)SC(O)(C(F)F)C(F)F
active: [6]; [8] 78%
inactive: [1]; [7] 5% | [1]; [8] 34% | [1]; at 50.0 µM 28.8% | [2]; [7] -3% | [2]; [8] 54% | [2]; at 50.0 µM 22.9% | [3]; [7] 3% | [3]; [8] 62% | [3]; at 50.0 µM 42% | [4]; [7] -3% | [4]; [8] 32% | [4]; at 50.0 µM 22.4% | [5]; [7] -2% | [5]; [8] 69% | [5]; at 50.0 µM 39.4% | [6]; [7] 0% | [6]; at 50.0 µM 30.7%

CCC(C)(c1ccc(O)cc1)c1ccc(O)cc1
inactive: [1]; [7] 13% | [2]; [7] -5% | [3]; [7] 3% | [4]; [7] 21% | [5]; [7] 43% | [6]; [7] 14%
active: [1]; [8] 98% | [1]; at 50.0 µM 98.9% | [2]; [8] 99% | [2]; at 50.0 µM 99.5% | [3]; [8] 98% | [3]; at 50.0 µM 98.8% | [4]; [8] 98% | [4]; at 50.0 µM 99% | [5]; [8] 99% | [5]; at 50.0 µM 96.4% | [6]; [8] 99% | [6]; at 50.0 µM 98.7%
